The target of experiment [1] is T1, Aspartate--tRNA(Asp/Asn) ligase (Mycobacterium tuberculosis (strain ATCC 25618 / H37Rv)) (UniProt P9WFW3). Note: in the data most compounds retested in dose-response had high values.
T1 sequence (whole entry): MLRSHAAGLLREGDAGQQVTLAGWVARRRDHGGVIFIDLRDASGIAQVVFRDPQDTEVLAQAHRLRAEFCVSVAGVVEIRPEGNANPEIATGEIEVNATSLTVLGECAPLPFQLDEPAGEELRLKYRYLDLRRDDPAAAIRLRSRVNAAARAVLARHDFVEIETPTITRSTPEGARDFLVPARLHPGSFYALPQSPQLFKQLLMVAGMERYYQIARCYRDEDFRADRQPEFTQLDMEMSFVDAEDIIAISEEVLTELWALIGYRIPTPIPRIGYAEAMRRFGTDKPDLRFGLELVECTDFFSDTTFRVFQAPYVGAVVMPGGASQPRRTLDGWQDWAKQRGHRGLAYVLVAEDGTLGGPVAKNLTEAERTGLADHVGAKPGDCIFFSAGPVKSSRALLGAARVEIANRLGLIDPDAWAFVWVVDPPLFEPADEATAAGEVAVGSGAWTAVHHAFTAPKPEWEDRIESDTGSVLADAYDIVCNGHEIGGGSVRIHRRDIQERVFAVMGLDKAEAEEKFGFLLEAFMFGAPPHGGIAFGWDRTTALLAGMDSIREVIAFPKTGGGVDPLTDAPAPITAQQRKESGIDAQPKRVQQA
Put plainly: Assay for Asp RNA synthetase-1 from Mycobacterium tuberculosis. The class given is functional. More on the design: scale not given: direction of the effect not stated beside the values. The following applies: 30 µM.

Experiment [2] concerns the target Shiga toxin 2 (Escherichia coli O157:H7) (UniProt P09385+P09386). Put plainly: E. coli 0.157:H7 Shiga Toxin SOP - stx2 screening assay. The class given is functional. More on the design: scale not given: direction of the effect not stated beside the values. The following applies: 30 µM.

Take `O=C(NCC1CC1)[C@@H]1CCO[C@@H]2CCN(Cc3ccco3)C[C@H]21`: the values for the Percent Effect in experiment [1] and in experiment [2] were 7.48% and -6.74%, respectively.

Regarding `Cc1cccc(-n2ncc(C(=O)N3CCn4c(C)nnc4C3)c2C)c1`, the Percent Effect is 3.68% in experiment [1] and 32.6% in experiment [2].

On to `O=C(CSc1ccccn1)N1C[C@H]2CC[C@@H]1CN(Cc1cscn1)C2`, for which the Percent Effect in experiment [1] was -1.93%; in experiment [2] it was -6.72%.

Consider `Cn1c(CN2CCOCC2)nnc1C1CCN(C(=O)C2CCCC2)CC1`, for which the Percent Effect in experiment [1] is 1.73%; in experiment [2], -33.5%.

In the case of `CCn1cc(C(=O)N2CCCC(c3[nH]ncc3S(C)(=O)=O)C2)cn1` (configuration not stated), the Percent Effect in experiment [1] is -3.25%; in experiment [2] it was -8.37%.

With `CN1CCc2onc(CNc3ncccn3)c2C1`, the Percent Effect is 6.7% in experiment [1] and -1.52% in experiment [2].

With `COc1c(CNC(c2nccn2C)C(C)C)c(C)nn1C` (configuration not stated), the values for the Percent Effect in experiment [1] and in experiment [2] were 0.122% and 16.3%, respectively.

As to `O=C(NCC1CC1)c1nc(COc2ccc3c(c2)OCO3)no1`, the Percent Effect in experiment [1] was -5.11%; in experiment [2] it was -58.6%.

For `COc1ccc(CN(C)C(=O)NCc2c(C)cc(C)[nH]c2=O)cc1`, the Percent Effect was 0.281% in experiment [1] and 31.7% in experiment [2].

For `Cc1nccn1CCCC(=O)N1CCC(Nc2cccnn2)CC1`, the results for the Percent Effect in experiment [1] and in experiment [2] were -0.211% and -6.43%, respectively.

In the case of `O=C1COC2(CCN(Cc3cccs3)CC2)CN1c1ccccc1`, the Percent Effect in experiment [1] is -2.62%; in experiment [2], -22%.

For `CN(C)C(=O)N1CCN(CCn2nc3ccccn3c2=O)CC1`, the results for the Percent Effect in experiment [1] and in experiment [2] were -3.02% and -19.4%, respectively.

Regarding `CCc1noc(CNc2ccc(C(=O)N3CCCC(C)C3)cc2C)n1` (configuration not stated), the values for the Percent Effect in experiment [1] and in experiment [2] were -1.27% and 19.1%, respectively.

In the case of `c1ccc(COC2CCN(c3cncc(-n4cccn4)n3)CC2)cc1`, the Percent Effect in experiment [1] is -3.76%; in experiment [2], -38.3%.

As to `CN(Cc1nc2c(cnn2C)c(=O)[nH]1)Cc1ccc(F)cc1F`, the Percent Effect is -2.26% in experiment [1] and -10.7% in experiment [2].

For `CN(c1cccnn1)C1CCN(C(=O)c2ccc3c(c2)COC3)CC1`, the Percent Effect in experiment [1] is -2.64%; in experiment [2], 13.1%.

Consider `Cc1ncsc1CN1C[C@@H]2COC[C@]2(C(=O)NCC2CC2)C1`, for which the Percent Effect in experiment [1] is 0.838%; in experiment [2], -13.5%.

Turning to `Cc1ccc(C(=O)NCC2(O)CCOCC2)cc1Br`, the values for the Percent Effect in experiment [1] and in experiment [2] were -1.3% and 8.46%, respectively.

Regarding `CCOC(=O)[C@]12CCCN(Cc3ccco3)C[C@H]1CN(CCN(C)C)C2`, the values for the Percent Effect in experiment [1] and in experiment [2] were 4.07% and -6.83%, respectively.

Take `O=C(C1CCOCC1)N1CCc2ncnc(-c3ccc(F)cc3)c2CC1`: the Percent Effect is -1.43% in experiment [1] and -14% in experiment [2].

On to `COCC1c2nnn(CC3CC3)c2CCN1C(=O)c1cccc(F)c1` (configuration not stated), for which the Percent Effect in experiment [1] is -5.71%; in experiment [2] it was 7.97%.

Take `c1ccc(-c2noc3c2CN(CC2CC2)CC3)cc1`: the Percent Effect in experiment [1] is 4.77%; in experiment [2], -9.68%.

Consider `CC(C)N1CCC(Cc2cnc(-c3cccc(C(=O)O)c3)cn2)C1` (configuration not stated), for which the Percent Effect in experiment [1] was -5.2%; in experiment [2], 16%.

For the molecule `CCCn1ncc2c(C(=O)Nc3cnn(CC)c3C)cc(C3CC3)nc21`, the Percent Effect in experiment [1] was -1.49%; in experiment [2], -0.924%.

On to `Cn1nc2c(cc1=O)CN(Cc1nnc(-c3ccco3)o1)CC2`, for which the Percent Effect in experiment [1] amounted to 15.6%; in experiment [2], 2.57%.

With `CC(C(N)=O)S(=O)(=O)Cc1cc(Cl)c2c(c1)OCO2` (configuration not stated), the figures for the Percent Effect in experiment [1] and in experiment [2] were -7.47% and 26.2%, respectively.

Take `Cc1ccc2cc(C(=O)NCCn3nc4ccccn4c3=O)[nH]c2c1`: the figures for the Percent Effect in experiment [1] and in experiment [2] were -5.08% and -70.8%, respectively.

On to `Cc1noc2ncc(C(=O)NCC3CCN(C(C)C)C3)cc12` (configuration not stated), for which the figures for the Percent Effect in experiment [1] and in experiment [2] were 1.08% and 17.2%, respectively.

Regarding `Cc1noc(C)c1CN1CC[C@H]2OCC[C@@H](C(=O)NCC3CC3)[C@@H]2C1`, the Percent Effect in experiment [1] is -1.49%; in experiment [2] it was -13.8%.

As to `Cc1ccccc1[C@@H]1CN(C(=O)c2ccc3[nH]nnc3c2)C[C@H]1C(=O)O`, the Percent Effect in experiment [1] is 2.17%; in experiment [2] it was -15.8%.

For `CCc1ncnc2c1CCN(C(=O)N1CCCC1)CC2`, the Percent Effect in experiment [1] is 1.98%; in experiment [2] it was -14%.

With `CC(C)c1ccc(O)c(C(=O)N2CCN(Cc3cscn3)CC2)c1`, the Percent Effect in experiment [1] was -0.175%; in experiment [2], -7.95%.

Take `CC(C)NS(=O)(=O)c1cc(C(=O)O)cc(-c2ccc(CN(C)C)cc2)c1`: the Percent Effect in experiment [1] is -3.46%; in experiment [2], -20.1%.

Regarding `Cc1nccc([C@@H]2C[C@@H]3CCN(S(C)(=O)=O)C[C@H]3O2)n1`, the Percent Effect in experiment [1] came to 2.92%; in experiment [2], 11.1%.

In the case of `Cc1cccc(NC2CCN(C(=O)Nc3cc(F)cc(F)c3)CC2)n1`, the Percent Effect is -4.31% in experiment [1] and -78.9% in experiment [2].

Consider `CC(C)CCC(C)NC(=O)c1ccc(OCC(N)=O)cc1` (configuration not stated), for which the figures for the Percent Effect in experiment [1] and in experiment [2] were 2.49% and -8.96%, respectively.

With `CC(C)n1cc(CN2CCCN(C(=O)c3ccc[nH]3)CC2)cn1`, the figures for the Percent Effect in experiment [1] and in experiment [2] were -3.14% and -5.02%, respectively.

With `CN1CC(=O)N(c2cccnc2)CC12CCN(C(=O)C1CCCCC1)C2` (configuration not stated), the Percent Effect in experiment [1] is 6.7%; in experiment [2], -1.32%.

Take `CC(O)CN1CCN(Cc2cccc(C(=O)N(C)C)c2)CC1` (configuration not stated): the Percent Effect is -6.5% in experiment [1] and -1.9% in experiment [2].

As to `CCc1cnc2c(c1NCc1cccc(OC)c1)c(=O)n(C)c(=O)n2C`, the Percent Effect in experiment [1] is -0.0729%; in experiment [2], -21.5%.

In the case of `CCn1nc(C(C)C)cc1C(=O)NCCCOC`, the figures for the Percent Effect in experiment [1] and in experiment [2] were -1.73% and 3.47%, respectively.

`CC(Cn1cccn1)NC(=O)Nc1nccs1` (configuration not stated): the Percent Effect in experiment [1] was -0.364%; in experiment [2], 2.8%.

On to `COC(=O)c1cccn1C1CCN(C(=O)c2cc(C)ccc2O)CC1`, for which the Percent Effect in experiment [1] is 3.4%; in experiment [2] it was 21.2%.

Turning to `CCc1ccc(CN2CCCC(CO)(CCOC)C2)cc1` (configuration not stated), the results for the Percent Effect in experiment [1] and in experiment [2] were -1.96% and -14%, respectively.

On to `Nc1cc(CCC2CN(Cc3ccc(C(=O)O)cc3)CCO2)ccn1` (configuration not stated), for which the Percent Effect was determined as 2.72% in experiment [1] and 55.2% in experiment [2].

For the molecule `c1cnnc(N2CCCC(NCc3nc(C4CC4)no3)C2)c1` (configuration not stated), the results for the Percent Effect in experiment [1] and in experiment [2] were 6.87% and -18.7%, respectively.

With `Cc1ccc(CN2CCn3cc(CN(C)Cc4ccco4)nc3C2)o1`, the Percent Effect in experiment [1] was 1.01%; in experiment [2], -24.1%.

`CC(C)c1noc(CN(Cc2cccs2)C2CC2)n1`: the Percent Effect is -0.416% in experiment [1] and -48.4% in experiment [2].

As for `N#Cc1ccc(N2CCN(C(=O)c3cc(C4CC4)[nH]n3)CC2)c(F)c1`, the Percent Effect was -6.09% in experiment [1] and -10.4% in experiment [2].

In the case of `COc1ncc(C2(O)CCN(Cc3cccs3)CC2)c(OC)n1`, the Percent Effect is -0.868% in experiment [1] and -24.4% in experiment [2].

For the molecule `O=C1NC2(CCN(C(=O)Cc3ccsc3)CC2)CC1c1ccncc1` (configuration not stated), the Percent Effect was 1.5% in experiment [1] and -5.98% in experiment [2].
